The source made the active and inactive calls.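 How the source made its calls, unless noted: active means NADPH fluorescence slope more negative than the mean of all samples by about 3 SD, 99.7% confidence; inactive means the rest.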 Where a SMILES comes first, the peptide text is derived from it.
Key:
[1] = inhibitors of TNFa-induced NFkB p65 translocation, primary screen, imaging, HUVEC, MLSMR starter and 10KST1 sets (AID 438;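 active means inhibition above 20% together with a positive visual image hit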;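 further: compound added about 3h40 before a 20 min TNFalpha stimulation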;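 on inhibition: signal is the nuclear over cytoplasmic p65 intensity ratio per well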); settings: HUVEC TNFa-induced p65 nuclear translocation; cell count: measured here: nuclei count (cytotoxicity indicator), at 2.08 µM; inhibition: at 2 µM, stronger effect = higher value, 0% TNFa-plus-vehicle, 100% no-TNFa wells
[2] = reduction of polyQ htt aggregates in cells – imaging, exon1htt(103Q)mCFP cells, high-content imaging, primary screen (AID 483;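 active means visual image review flags a hit and inhibition of aggregation exceeds 20%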;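 further: compound exposure lasted 3 days before fixation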;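 on nuclei count: percent of the per-plate median nuclei count of sample wells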); settings: exon1htt(103Q)mCFP cell line, aggregate imaging, at 2 µM; inhibition of aggregation: stronger effect = higher value; nuclei count: measured here: cell count, toxicity
[3] = endothelial E-selectin expression blockers – imaging, HUVEC, immunofluorescence, MLSMR starter and 10KST1 sets, primary screen (AID 487;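 active means visually confirmed hit in the image check and inhibition above 20%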;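 on inhibition: signal is fraction of cell area covered by stained E-selectin grains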;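 on nuclei count: 100% = median nuclei count of all wells on the same plate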); settings: HUVEC TNFalpha-induced E-selectin immunofluorescence imaging, at 2 µM; inhibition: stronger effect = higher value; nuclei count: measured here: cell number, toxicity
[4] = target: Voltage-gated potassium channel subunit beta-2 (Rattus norvegicus) (UniProt P62483); assay: inhibitors of rat Kvbeta2 reductase activity – biochemical, NADPH fluorescence, primary screen (AID 622;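 active means fluorescence slope higher than the sample average by over 3 SD, cut at about -0.22 in these data, passing the limit was not always enough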;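 further: slope of raw intensity against log time taken from 70 to 1610 s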); settings: recombinant KvBeta, 4-cyanobenzaldehyde reduction, at 10 µM, stronger effect = higher value
[5] = target: Voltage-gated potassium channel subunit beta-2 (Rattus norvegicus) (UniProt P62483); assay: enhancers of rat Kvbeta2 NADPH turnover – biochemical, NADPH fluorescence, primary screen (AID 623); settings: Recombinant KvBeta, NADPH fluorescence decrease slope, 10 min; at 10 µM; stronger effect = lower value;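 further: fluorescence intensity change per second fitted from 20 to 320 s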
[6] = target: Alpha-2C adrenergic receptor (Homo sapiens) (UniProt P18825); assay: compounds altering alpha2C-coupled GIRK flux – cell-based, HEK293 alpha2C/GIRK1/2, thallium flux, primary screen (AID 624;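 active means fluorescence slope after compound addition differing from the mean of all screened samples at 99.7% confidence, in either direction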;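 further: slope of fluorescence ratio to pre-addition baseline per second over 15 to 24 s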); settings: thallium flux BTC fluorescence, at 10 µM, actives lie on both sides
[7] = blockers of RIG-like receptor reporter activation – cell-based, Sendai virus stimulus, luciferase, 10K MLSCN set, TLR/RLR signaling modifier project, primary screen (AID 602276;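 active means inhibition at or above 50% at 10 µM; inactive means inhibition below 50%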;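 further: firefly luciferase from ISG56 promoter only with Renilla not read in this screen; 0% = Sendai virus plus DMSO and 100% = medium plus DMSO without virus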); settings: HEK293 RL24 IRF3 luciferase reporter, at 10 µM, stronger effect = higher value
[8] = TLR3 IRF3 reporter activation blockers – cell-based, poly I:C stimulus, luciferase, 10K MLSCN set, primary screen (AID 602277;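 active means inhibition of the reporter signal at or above 50%; inactive means inhibition below 50%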); settings: HEK293-TLR3 RL24 IRF3 luciferase reporter, at 10 µM, stronger effect = higher value

Voltage-gated potassium channel subunit beta-2 (Rattus norvegicus), sequence (P62483 whole entry, looked up): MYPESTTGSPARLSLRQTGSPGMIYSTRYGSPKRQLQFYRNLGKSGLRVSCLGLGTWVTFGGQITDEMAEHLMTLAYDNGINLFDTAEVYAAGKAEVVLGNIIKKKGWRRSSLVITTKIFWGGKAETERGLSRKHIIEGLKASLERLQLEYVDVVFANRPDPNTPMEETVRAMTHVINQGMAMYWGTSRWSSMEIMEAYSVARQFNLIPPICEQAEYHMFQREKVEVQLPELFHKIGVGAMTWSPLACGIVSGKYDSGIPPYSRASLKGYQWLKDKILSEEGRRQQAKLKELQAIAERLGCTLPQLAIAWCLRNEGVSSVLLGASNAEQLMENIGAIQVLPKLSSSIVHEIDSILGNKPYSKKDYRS
Alpha-2C adrenergic receptor (Homo sapiens), sequence (P18825 whole entry, looked up): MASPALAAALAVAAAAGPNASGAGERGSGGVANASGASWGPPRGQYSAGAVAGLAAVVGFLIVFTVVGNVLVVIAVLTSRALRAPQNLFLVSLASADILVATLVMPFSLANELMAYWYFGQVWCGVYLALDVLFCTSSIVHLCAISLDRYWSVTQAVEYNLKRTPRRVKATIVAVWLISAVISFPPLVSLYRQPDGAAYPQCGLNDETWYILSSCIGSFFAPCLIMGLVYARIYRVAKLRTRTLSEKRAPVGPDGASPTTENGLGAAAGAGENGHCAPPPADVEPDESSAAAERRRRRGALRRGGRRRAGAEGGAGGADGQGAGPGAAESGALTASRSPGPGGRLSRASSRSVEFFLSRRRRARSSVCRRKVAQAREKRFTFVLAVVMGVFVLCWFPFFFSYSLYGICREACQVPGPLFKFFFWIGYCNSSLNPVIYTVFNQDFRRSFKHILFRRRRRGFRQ

## CC(=O)c1cccc(NC(=O)N2CCCc3ccccc32)c1
[1]
  cell count: 334
  inhibition: 2% (inactive)
[2]
  inhibition of aggregation: -9.8% (inactive)
  nuclei count: 95.3%
[3]
  inhibition: -43.9% (inactive)
  nuclei count: 120%
[4]
  fluorescence slope: -0.622 (inactive)
[5]
  NADPH fluorescence slope: 3.7e-06 (inactive)
[6]
  slope: 0.00357 (inactive)
[7]
  inhibition: 9.66% (inactive)
[8]
  inhibition: -1.85% (inactive)

## Cc1ccc(NC(=O)C2CCCN(S(=O)(=O)c3cnc[nH]3)C2)cc1C (centres undefined)
[1]
  cell count: 626
  inhibition: 1.6% (inactive)
[2]
  inhibition of aggregation: 11.8% (inactive)
  nuclei count: 106%
[3]
  inhibition: -102% (inactive)
  nuclei count: 134%
[4]
  fluorescence slope: -0.527 (inactive)
[5]
  NADPH fluorescence slope: -2.9e-05 (inactive)
[6]
  slope: 0.00769 (inactive)
[7]
  inhibition: 20.9% (inactive)
[8]
  inhibition: 6.37% (inactive)

## CCn1nnc(NC(=O)c2ccccc2Br)n1
[1]
  cell count: 229
  inhibition: 10.3% (inactive)
[2]
  inhibition of aggregation: 6.4% (inactive)
  nuclei count: 66%
[3]
  inhibition: 12.4% (inactive)
  nuclei count: 95.4%
[4]
  fluorescence slope: -0.385 (inactive)
[5]
  NADPH fluorescence slope: -5.5e-05 (inactive)
[6]
  slope: 0.00604 (inactive)
[7]
  inhibition: -19.8% (inactive)
[8]
  inhibition: -39.6% (inactive)

## CCOC(=O)c1ccc(N=c2sc(C(=O)OC)cc(=O)n2Cc2ccco2)cc1
[1]
  cell count: 514
  inhibition: -8% (inactive)
[2]
  inhibition of aggregation: -5.9% (inactive)
  nuclei count: 107%
[3]
  inhibition: 0.2% (inactive)
  nuclei count: 112%
[4]
  fluorescence slope: -0.608 (inactive)
[5]
  NADPH fluorescence slope: -4.8e-05 (inactive)
[6]
  slope: 0.00678 (inactive)
[7]
  inhibition: -17.5% (inactive)
[8]
  inhibition: 77.4% (active)

## OCCn1c(-c2ccc3c(c2)OCO3)csc1=Nc1ccccc1
[1]
  cell count: 565
  inhibition: 0.2% (inactive)
[2]
  inhibition of aggregation: -0.6% (inactive)
  nuclei count: 66.3%
[3]
  inhibition: -41.5% (inactive)
  nuclei count: 112%
[4]
  fluorescence slope: -0.59 (inactive)
[5]
  NADPH fluorescence slope: -2.7e-05 (inactive)
[6]
  slope: 0.00284 (inactive)
[7]
  inhibition: -34% (inactive)
[8]
  inhibition: -121% (inactive)

## Cc1noc(/C=C/N(C)C)c1S(=O)(=O)N1CCc2ccccc21
[1]
  cell count: 611
  inhibition: 3.4% (inactive)
[2]
  inhibition of aggregation: 24.9% (inactive)
  nuclei count: 89.8%
[3]
  inhibition: -60.7% (inactive)
  nuclei count: 115%
[4]
  fluorescence slope: -0.558 (inactive)
[5]
  NADPH fluorescence slope: -8.6e-06 (inactive)
[6]
  slope: 0.00715 (inactive)
[7]
  inhibition: -1.69% (inactive)
[8]
  inhibition: 55.2% (active)

## N#Cc1ccc(COC(=O)Cn2nnc(-c3ccccc3)n2)cc1
[1]
  cell count: 503
  inhibition: -15.2% (inactive)
[2]
  inhibition of aggregation: -8.3% (inactive)
  nuclei count: 98.8%
[3]
  inhibition: -124% (inactive)
  nuclei count: 121%
[4]
  fluorescence slope: -0.614 (inactive)
[5]
  NADPH fluorescence slope: -1.6e-05 (inactive)
[6]
  slope: 0.00648 (inactive)
[7]
  inhibition: 9.56% (inactive)
[8]
  inhibition: 19.4% (inactive)

## C=CCn1c(Br)nc2c1c(=O)[nH]c(=O)n2C
[1]
  cell count: 372
  inhibition: -4.7% (inactive)
[2]
  inhibition of aggregation: 8.4% (inactive)
  nuclei count: 92.3%
[3]
  inhibition: -62% (inactive)
  nuclei count: 116%
[4]
  fluorescence slope: -0.373 (inactive)
[5]
  NADPH fluorescence slope: -3.1e-05 (inactive)
[6]
  slope: 0.00545 (inactive)
[7]
  inhibition: 15.8% (inactive)
[8]
  inhibition: 9.88% (inactive)

## Cc1ccccc1N1C(N)=NC(N)=NC1(C)C
[1]
  cell count: 635
  inhibition: -9.8% (inactive)
[2]
  inhibition of aggregation: 0.5% (inactive)
  nuclei count: 103%
[3]
  inhibition: -6.8% (inactive)
  nuclei count: 110%
[4]
  fluorescence slope: -0.584 (inactive)
[5]
  NADPH fluorescence slope: -1.3e-05 (inactive)
[6]
  slope: 0.00605 (inactive)
[7]
  inhibition: 4.23% (inactive)
[8]
  inhibition: 5.9% (inactive)

## COc1ccccc1OCCOc1ccccc1/C=N/n1cnnc1
[1]
  cell count: 375
  inhibition: -3.8% (inactive)
[2]
  inhibition of aggregation: -14.3% (inactive)
  nuclei count: 94.1%
[3]
  inhibition: -66.6% (inactive)
  nuclei count: 103%
[4]
  fluorescence slope: -0.402 (inactive)
[5]
  NADPH fluorescence slope: -2.8e-05 (inactive)
[6]
  slope: 0.00507 (inactive)
[7]
  inhibition: -3.21% (inactive)
[8]
  inhibition: -1.03% (inactive)

## [O-][n+]1c2ccc3nonc3c2nn1-c1ccccc1Cl
[1]
  cell count: 340
  inhibition: 8.5% (inactive)
[2]
  inhibition of aggregation: -11.3% (inactive)
  nuclei count: 111%
[3]
  inhibition: -21.9% (inactive)
  nuclei count: 118%
[4]
  fluorescence slope: -0.507 (inactive)
[5]
  NADPH fluorescence slope: -5.7e-05 (inactive)
[6]
  slope: 0.0043 (inactive)
[7]
  inhibition: 0.797% (inactive)
[8]
  inhibition: -2.81% (inactive)

## COc1cc(C2c3c(n[nH]c3C)C(=O)N2c2ccc(Br)cc2)ccc1O (centres undefined)
[1]
  cell count: 677
  inhibition: -3.9% (inactive)
[2]
  inhibition of aggregation: 1.5% (inactive)
  nuclei count: 100%
[3]
  inhibition: 3.2% (inactive)
  nuclei count: 106%
[4]
  fluorescence slope: -0.408 (inactive)
[5]
  NADPH fluorescence slope: -1.5e-06 (inactive)
[6]
  slope: 0.00373 (inactive)
[7]
  inhibition: 8.55% (inactive)
[8]
  inhibition: 24.2% (inactive)

## CCCC(NC(=O)CNC(=O)C(C)(C)C)C(=O)O (centres undefined) (HELM PEPTIDE1{[CC(C)(C)C(=O)[*:2]].G.[CCCC(N[*:1])C(=O)O]}$$$$V2.0)
[1]
  cell count: 678
  inhibition: 0.5% (inactive)
[2]
  inhibition of aggregation: 12.5% (inactive)
  nuclei count: 104%
[3]
  inhibition: 63.7% (inactive)
  nuclei count: 97.4%
[4]
  fluorescence slope: -0.499 (inactive)
[5]
  NADPH fluorescence slope: -1.3e-05 (inactive)
[6]
  slope: 0.00543 (inactive)
[7]
  inhibition: 14.8% (inactive)
[8]
  inhibition: 11.8% (inactive)

## Cc1nc(N)[nH]c(=O)c1CCC(=O)OCC(C)C
[1]
  cell count: 587
  inhibition: -22.7% (inactive)
[2]
  inhibition of aggregation: 5.9% (inactive)
  nuclei count: 80%
[3]
  inhibition: -61.2% (inactive)
  nuclei count: 97%
[4]
  fluorescence slope: -0.507 (inactive)
[5]
  NADPH fluorescence slope: -4.8e-06 (inactive)
[6]
  slope: 0.00627 (inactive)
[7]
  inhibition: 6.72% (inactive)
[8]
  inhibition: 32.1% (inactive)

Reference: PubChem BioAssay
